Shown are actives, neighbours in structure and some others; about 10% of the full set was active somewhere.
hNpr1 antagonist = blocks ANP-stimulated signaling of human Npr1 receptor. P16066. HEK293 hNpr1 GloSensor cGMP, ANP-stimulated luminescence. Potency, µM (top dose mostly 46.3 µM), for inactives: top-dose activity change, negative = inhibition, usual class: inhibitors. hit rate 1.6% among 76,000; calls by dose curve; note: nearly all actives have a fitted effect of over 60% in size
Target sequence (P16066 whole entry, looked up): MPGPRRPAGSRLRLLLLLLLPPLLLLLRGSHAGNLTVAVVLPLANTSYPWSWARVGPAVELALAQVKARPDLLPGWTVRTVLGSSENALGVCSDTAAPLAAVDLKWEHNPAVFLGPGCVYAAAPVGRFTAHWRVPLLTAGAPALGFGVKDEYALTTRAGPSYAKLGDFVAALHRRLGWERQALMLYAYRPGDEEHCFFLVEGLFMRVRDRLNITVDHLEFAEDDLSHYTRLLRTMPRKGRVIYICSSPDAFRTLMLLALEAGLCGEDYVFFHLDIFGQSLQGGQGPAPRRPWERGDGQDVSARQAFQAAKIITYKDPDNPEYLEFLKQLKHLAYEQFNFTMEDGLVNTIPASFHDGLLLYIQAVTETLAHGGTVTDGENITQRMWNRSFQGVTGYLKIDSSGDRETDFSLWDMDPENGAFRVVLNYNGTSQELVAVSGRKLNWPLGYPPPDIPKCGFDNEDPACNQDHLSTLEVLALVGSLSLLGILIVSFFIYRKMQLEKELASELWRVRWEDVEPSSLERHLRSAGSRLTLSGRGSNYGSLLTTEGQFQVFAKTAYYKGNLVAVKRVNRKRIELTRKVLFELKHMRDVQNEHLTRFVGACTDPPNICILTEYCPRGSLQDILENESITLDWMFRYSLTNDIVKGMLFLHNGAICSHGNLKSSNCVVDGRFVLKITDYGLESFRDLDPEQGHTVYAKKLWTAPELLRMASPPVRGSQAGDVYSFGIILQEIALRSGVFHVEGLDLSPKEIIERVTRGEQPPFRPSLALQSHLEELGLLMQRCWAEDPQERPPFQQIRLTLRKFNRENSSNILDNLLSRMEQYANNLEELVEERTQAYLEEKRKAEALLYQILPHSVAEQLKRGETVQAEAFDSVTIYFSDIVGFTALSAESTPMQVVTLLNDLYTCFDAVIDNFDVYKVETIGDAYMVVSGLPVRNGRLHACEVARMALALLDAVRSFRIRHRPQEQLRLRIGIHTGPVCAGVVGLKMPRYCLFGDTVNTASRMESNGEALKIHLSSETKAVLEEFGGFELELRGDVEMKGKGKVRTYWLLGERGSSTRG
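Compound pre-incubated 30 min at room temperature on GloSensor-loaded HEK293 cells stably carrying hNpr1 and the pGS-40F cGMP biosensor. Stimulation uses hNppA at 0.1 nM final; luminescence is taken at baseline and 20 min post-agonist.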
Luciferase inh = blocks purified firefly luciferase enzyme activity | AID 1347043 | hit rate 2.5% among 76,000 | Potency, µM (doses to about 115 µM), usual class: inhibitors | purified P. pyralis luciferase, luminescence, biochemical; note: nearly all actives have a fitted effect of over 65% in size
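Luminescence read by CCD imaging after purified firefly luciferase (10nM final) was added to substrate buffer holding 10uM D-luciferin and 10uM ATP, pH 7.5, pre-dosed with compound.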
GPT2 inhibitor = blocks human glutamate pyruvate transaminase 2; Q8TD30; Recombinant GPT2, coupled pyruvate oxidase/HRP Amplex Red fluorescence; Potency, µM (titrated, usually from 57.7 µM), without a hit: at the highest dose activity change, negative = inhibition, hits mostly inhibitors; hit rate 0.25% among 100,000; note: nearly all actives have a fitted effect of over 60% in size
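Fluorescence read-out: pyruvate from GPT2 turnover coupled to pyruvate oxidase, HRP and Amplex Red (0.2mM ThPP, 0.2U/mL PO and HRP, 50uM Amplex final). Substrates 250uM a-KG, 2mM L-alanine; enzyme 10ng/uL; 30 min RT.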
HEK293 tox = HEK 293 cell cytotoxicity | HEK 293 viability, ATP luminescence (CellTiter-Glo), 48-72 h | Potency, µM (top dose mostly 115 µM), without a hit: at the top dose activity change, negative = cytotoxicity, actives largely listed as inhibitors | hit rate 6.6% among 94,000 | AID 1345083; note: nearly all actives have a fitted effect of over 60% in size
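250 HEK 293 cells/well; compound by pintool; incubated 48 or 72 hr at 37 degree Celsius; CellTiter-Glo added, 10 min RT, luminescence imaged.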
NIH3T3 tox = NIH 3T3 cell cytotoxicity; NIH 3T3 viability, CellTiter-Glo ATP luminescence, 48-72 h; Potency, µM (series often up to 96.7 µM), for inactives: at the top dose activity change, negative = cytotoxicity, usual class: inhibitors; hit rate 4.3% among 94,000; note: nearly all actives have a fitted effect of over 55% in size
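Luminescent ATP readout (CellTiter-Glo, 10 min RT) after 48 or 72 hr compound exposure of NIH 3T3 cells seeded at 400 cells/well in 1536-well format; quantitative HTS.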
The depositor's hits bear a star; i = inactive; ? = inconclusive; . = no result given; ! = not active in a repeat; [ ] = another dose, or the depositor's remark. Unless noted, calls come from the whole dose curve; as a rule, active = well fitted curve in the direction sought with a large enough effect; inconclusive = small, poorly fitted or top-dose-only effect, or another doubt; inactive = no such curve, though single readings can be large; an effect the other way counts as inactive or inconclusive. % is set by controls: 0 for no effect and ±100 for the full control effect; potency is the fitted concentration of half-maximal effect.

SMILES	hNpr1 antagonist	Luciferase inh	GPT2 inhibitor	HEK293 tox	NIH3T3 tox
Cc1ccc(-c2c(C(=O)NCc3ccccn3)nc3sccn23)cc1	.	.	i	79µM*	?
CC(C)(C)C(=O)N[C@H]1C[C@@H](Cc2cc(COc3ccccc3)on2)C1(C)C	-23%[70.6 µM]	i	-18%[88.5 µM]	?	?
COc1ccc(C(=O)N2CCn3c(nn(-c4ccc(OC)cc4)c3=O)C2)cc1	.	.	0%	-5%	?
Cc1cccc(-c2cccc(CN3CCC(N[S+](=O)([O-])c4cccs4)CC3)c2)c1	.	.	-6%	28µM*	?
COc1ccc(C(=O)N2CCC(c3noc(COc4ccc(F)cc4)n3)CC2)cn1	?	i	-8%	?	?
COc1ccc(NC(=O)Cn2c(-c3ccc(F)cc3)nc(C)c(CCO)c2=O)cc1Cl	-22%	i	4%	35µM*	?
COc1ccc(CCNC(=O)c2ccc3nc(C)cn3c2)cc1	4%	i	1%[11.5 µM]	?	-12%
CN1c2cc(C(=O)Nc3cccc(C#N)c3)ccc2C(=O)N2CCCCCC21 (stereo not drawn)	0%	28µM*	i	?	?
CCCc1cc(N2CCC(NCCOC(C)C)CC2)nc(C)n1	7%	i	-8%	-10%	-4%
C=CCCOC(=O)N1CCC(=O)N(CC=C)C[C@H]2COc3cc(OC)ccc3[C@H]21	.	.	.	?	-28%
COCC(=O)N1CCC2(CC1)CC(Cc1nc(-c3cccnc3)no1)CCO2 (stereo not drawn)	4%	i	0%	-1%	-6%
C#CCNC(=O)c1cc(-c2ccc(OC)cc2)nc2c1cnn2C	.	.	.	?	50µM*
Cc1cccc(-c2ccccc2C(=O)N2CCCC(CO)(Cc3ccccc3F)C2)c1 (stereo not drawn)	-9%	i	?	20µM*	79µM*
COc1ccc(Nc2ncc(-c3cnn(C)c3)c3c2OCC3)cc1	6%[70.6 µM]	25µM*	-12%[88.5 µM]	?	?
COc1ncccc1-c1cnc2[nH]cc(CC(=O)Nc3nc(C)cs3)c2c1	?	i	i	35µM*	32µM*
Cc1nn(CCC#N)c(C)c1[C@@H]1C=C[C@@H](NS(=O)(=O)c2cccs2)C1	-3%[70.6 µM]	i	2%[88.5 µM]	-9%[172 µM]	45µM*
c1ccc(Nc2ncc(-c3ccccc3)c3c2OCC3)cc1	-29%[70.6 µM]	?	i	?	?
CC1=C[C@@H](CN2CCN(c3ccccn3)CC2)[C@H](C(C)C)C[C@H]1Cc1nnc(-c2ccc(C)cc2)o1	-28%	i	?	?	?
COCC(=O)NC1CCCN(Cc2ccc(-c3cc(C)cc(C)c3)cc2)C1 (stereo not drawn)	.	.	i	?	?
COCC(=O)NCCNC(=O)c1cccc(-c2cc(F)ccc2OC)c1	.	.	i	1%	-20%
C[C@@H]1O[C@@H](OC[C@H]2O[C@@H](OCC3CCC4CC3C4(C)C)[C@H](O)[C@@H](O)[C@@H]2O)[C@H](O)[C@H](O)[C@H]1O (stereo partly drawn)	.	.	i	.	.
COc1ccccc1-c1ccc(CN2CCCCC2C(=O)NCC2CC2)cc1 (stereo not drawn)	.	.	.	45µM*!	?
Cc1[nH]ncc1CNC(=O)CCC[C@@H]1[C@H]2CCCN3CCC[C@@H](CN1Cc1cccnc1)[C@@H]23	1%	i	-12%	-4%	i
O=C(Cc1c[nH]c2ncc(-c3ccccc3)cc12)Nc1ccc(C(F)(F)F)cc1	-7%[70.6 µM]	i	i	63µM*	?
O=C(NCCc1ccc(Cl)cc1)c1nc2sccn2c1-c1ccc(C(F)(F)F)cc1	.	.	-15%	40µM*	20µM*
SMILES	hNpr1 antagonist	Luciferase inh	GPT2 inhibitor	HEK293 tox	NIH3T3 tox
COc1ccc(CNC(=O)C2CCN(C(=O)c3ncn4c3COC(c3ccc(C)cc3)C4)CC2)cc1 (stereo not drawn)	-10%	40µM*	i	-18%	-14%
COCc1cccc(-c2n[nH]c3c2CC(=O)N(Cc2ccc(OC)cc2)C3)c1	-22%[70.6 µM]	i	3%[88.5 µM]	?	25µM*
O=C(NC1CCN(c2cc(-c3ccc(F)cc3)[nH]n2)C1)c1c[nH]c2ccccc12 (stereo not drawn)	-23%	i	?	40µM*	32µM*
O=C(NCCC1CCN(C(=O)Nc2cc(F)cc(F)c2)CC1)c1ccccn1	-1%	i	i	-27%	?
Cc1ccccc1Nc1cnc2ccc(-n3ccnc3)nn12	4%[70.6 µM]	i	?	?	?
CCc1[nH]c2ccc(CNC(=O)C3CC(=O)Nc4ccccc43)cc2c1C (stereo not drawn)	0%	18µM*	2%	?	?
COCCn1c(C)cnc1CC1CCCN(C(=O)C2(c3ccc(OC)cc3)CC2)C1 (stereo not drawn)	-5%	i	i	-3%	-6%
O=C1NCCCCCN(C(=O)C2CCC2)[C@H]2CCCC[C@@H]12	7%	i	i	-8%	-7%
Cc1ccc(-n2c(C3CCN(C(=O)c4ccc(F)c(Cl)c4)CC3)n[nH]c2=O)cc1	-8%	i	2%	-2%	13µM*
Cc1nc(CCNC(=O)C(C)(C)C)no1	1%	i	-6%	-15%	-7%
O=C(Nc1cccc(C(F)(F)F)c1)c1cnc2c(c1)N(C(=O)Cc1cccc(C(F)(F)F)c1)CCC2	-24%	i	?	25µM*	?
COc1ccc(-c2cc(C[C@@H]3CC[C@H](O)[C@@H](CN(Cc4cccc(OC)c4)Cc4cccc(OC)c4)O3)no2)cc1	11µM*	?	?	?	?
Cc1noc(C)c1C(=O)N1CCN(c2ccc(Cl)nn2)C(=O)C1	.	.	0%	i	i
Cc1ccc([S+](=O)([O-])N2CCN(Cc3ccccc3-c3ccccc3F)CC2)cc1	.	.	i	?	?
O=C(c1ccccc1Cl)N1CCCC1C(=O)N1CCCC1c1nc2ccncc2[nH]1 (stereo not drawn)	.	.	i	-2%	-6%
COc1cccc(-c2ccc(CN3CCCC(N[S+](=O)([O-])c4c(C)noc4C)C3)cc2)c1 (stereo not drawn)	.	.	i	?	45µM*
O=C(c1ccccc1Cl)N1CCC2(CC1)CC(=O)N(c1ccccc1)c1ccccc1O2	-6%	i	-5%	79µM*	?
O=C(C1CC1)N1CCOc2ccc(CN3CCc4ccccc4C3)cc2C1	?	i	i	40µM*	-17%
CCOc1cc(=O)n2c(c1C(=O)NCc1ccccn1)CCCCC2	1%	i	i	3%	?

Screening data: PubChem, National Center for Advancing Translational Sciences (NCATS)
